Among all 48,000 compounds or so, about 13,000 (27%) showed an effect of 50% or more. The list shows a part of the results.
The compounds below were run on Wolbachia pipientis (assay: Anti-Wolbachia Cell-Based Screen). Settings: 5 µM.
Type: functional
Set-up: scale not given: in the data most compounds retested in dose-response had high values
With CCCS(=O)(=O)N1CCC2(CCC(=O)N(CCc3ccncc3)C2)CC1 the “Percent Effect” value was 3.257%. In the case of O=C(NCc1cn2c(n1)CN(Cc1nccs1)CC2)C1CCC1.O=C(O)C(F)(F)F, the “Percent Effect” value is reported as -3.871%. In the case of CCN1CCCC(c2c(-c3ccccc3)ncn2CCCO)C1 (stereo unspecified), the “Percent Effect” value is reported as -4.818%. For C[S+]([O-])c1nncn1CC(=O)c1cccc(C(F)(F)F)c1 (stereo unspecified), the “Percent Effect” value was -15.18%. O=C(c1ccccn1)N1C[C@@H]2CC[C@H](C1)N(C(=O)CCC(F)(F)F)C2 was tested, and the “Percent Effect” value was -20.57%. In the case of CN1CCC(N(Cc2ccccc2)C(=O)c2ccn3ccnc3c2)CC1, the “Percent Effect” value is reported as 0.1453%. For CCCS(=O)(=O)N1C[C@@H]2CN(Cc3ccoc3)CCO[C@@H]2C1.O=C(O)C(F)(F)F, the “Percent Effect” value was 45.1%. For O=C(c1ccc[nH]1)N1CCOC2(COCCN(c3cncnc3)C2)C1 (stereo unspecified), the “Percent Effect” value was -9.951%. With Cc1c(S(=O)(=O)N2CCCCC2c2nnc(-c3cccs3)o2)cnn1C (stereo unspecified) the “Percent Effect” value was 114.5%. With CCN(CCNCc1ccc(C#N)cc1)C1CC1 the “Percent Effect” value was -16.49%. CCCn1ccnc1CN1CCCC1c1ccccn1 (stereo unspecified) was tested, and the “Percent Effect” value was 6.189%. In the case of CCN(Cc1ccccc1)C1CCN(c2cc(C)nn2C)C1=O (stereo unspecified), the “Percent Effect” value is reported as 8.776%. In the case of Cc1cnc(NC(=O)N2CCOCC2)s1, the “Percent Effect” value is reported as -16.98%. CS(=O)(=O)N[C@@H]1CN(Cc2ccccc2)C[C@H]1O was tested, and the “Percent Effect” value was 118.1%. In the case of CC(C)CN1C[C@H]2CCN(c3ncccn3)CC[C@H]2S1(=O)=O.O=C(O)C(F)(F)F, the “Percent Effect” value is reported as -7.419%. In the case of Cc1n[nH]c(C2CN(C(=O)c3ccc4c(c3)CCCC4)CCO2)n1 (stereo unspecified), the “Percent Effect” value is reported as -29.36%. For CCCC(NC(=O)c1ccccn1)c1nnc2ccccn12 (stereo unspecified), the “Percent Effect” value was 4.889%. COCCC(=O)N1CCCC(c2nc(O)cc(-c3ccncc3)n2)C1 (stereo unspecified) was tested, and the “Percent Effect” value was 119.6%. For Cc1ccc2c(c1)c(CNC(C)Cn1nc(C)cc1C)nn2C (stereo unspecified), the “Percent Effect” value was 8.057%. c1cnc(CC2COCCN(C3CCCCC3)C2)cn1 (stereo unspecified) was tested, and the “Percent Effect” value was 106.9%. With Cl.c1cc(CNCc2ccc3c(c2)CCO3)cc(N2CCOCC2)n1 the “Percent Effect” value was -6.468%. In the case of Cc1cccc(C(=O)N2CCCSCC2CN2CCCC2)c1 (stereo unspecified), the “Percent Effect” value is reported as 114.9%. For Cc1cc(CCC(=O)Nc2nncs2)nc(C2CCCN2)n1.Cl (stereo unspecified), the “Percent Effect” value was 92.36%. Cc1ccc([C@@H]2CN(S(=O)(=O)N3CCC(C)CC3)C[C@H]2N(C)C)cc1 was tested, and the “Percent Effect” value was 5.444%. In the case of Cc1ccc2oc(C(=O)N3CCCC(n4nc(C)cc4C)C3)cc2n1 (stereo unspecified), the “Percent Effect” value is reported as -4.167%. CN(C)S(=O)(=O)NCc1cccnc1Oc1ccccc1F was tested, and the “Percent Effect” value was -2.54%. In the case of COc1c(C)cnc(CNC(=O)c2cc(C)nc3c2c(C)nn3C)c1C, the “Percent Effect” value is reported as -8.384%. For CCNC(=O)NCc1ccccc1NS(=O)(=O)c1ccccc1, the “Percent Effect” value was 26.47%. With Cc1cccc2c1nc1n2[C@@H](CNC(=O)c2cnccn2)COC1 the “Percent Effect” value was -0.5308%. With Cc1noc(C)c1CNS(=O)(=O)N(C)Cc1ccccc1Br the “Percent Effect” value was -0.1877%. With Cc1nc(CN2CCOC(CNc3cccnn3)C2)cs1 (stereo unspecified) the “Percent Effect” value was -1.722%. COc1cccc(CC2CN(C(=O)c3ccnn3C)CCO2)c1 (stereo unspecified) was tested, and the “Percent Effect” value was 14.16%. CCN(Cc1cnn(CC)c1)C(=O)Cn1c(=O)ccc2ccccc21 was tested, and the “Percent Effect” value was 8.668%. With COc1ccc(C(=O)Nc2cccc(SC)c2)c(OC)n1 the “Percent Effect” value was 175.2%. In the case of CC(=O)NCCNC(=O)c1cnc(-c2ccccc2)nc1, the “Percent Effect” value is reported as -5.417%. For Cc1ccc(NC2CCCN(Cc3ccc(Cl)cc3)C2)nn1 (stereo unspecified), the “Percent Effect” value was 105.3%. CCCc1cnc(C)nc1N1CCC2(CCCO2)CC1 was tested, and the “Percent Effect” value was -4.323%. With Cc1cc(C)c2c(N3CCC(C(=O)N4CCOCC4)CC3)ncnc2n1 the “Percent Effect” value was 125.4%. CC(=O)NCCNC(=O)C1(Oc2cccnc2C)CCNCC1 was tested, and the “Percent Effect” value was -9.586%. For COc1cccc2c1OCC(CNC(=O)Cc1c(C)nc(N)nc1C)C2 (stereo unspecified), the “Percent Effect” value was -7.382%. With CC1CCN(c2ncc3c(n2)CN(c2ccccc2)C3=O)CC1 the “Percent Effect” value was -3.671%. With Cc1nc(C)n(CC2CN(Cc3cccnc3)CCO2)n1 (stereo unspecified) the “Percent Effect” value was 5.869%. For Cc1cc(CNC(=O)CC2CCN(C(C)C)CC2)n(C)n1, the “Percent Effect” value was -16.42%. With Cc1nnc(NC(=O)NCc2ccc(OC3CCCC3)nc2)s1 the “Percent Effect” value was 94.72%. With CC(C)c1nnc(CN2CCCC2Cn2cncn2)o1 (stereo unspecified) the “Percent Effect” value was 2.76%. With Cc1noc(C)c1CN1CCC(N(C)Cc2nnc(C3CC3)n2C)C1 (stereo unspecified) the “Percent Effect” value was 103.9%.

— ChEMBL document CHEMBL3988442, “University of Dundee, Small-Polar-MMV Screening Library” (2021)
